The text below walks through data of PubChem BioAssay AID2685 (National Center for Advancing Translational Sciences (NCATS), 2010).

SMILES strings stand for the structures. The whole screen tested about 320,000 compounds, of which about 2,100 (0.66%) were called active. Another 53% or so got no clear call; they are omitted. This is one part of a sample in which actives are shown more often than they occur. Calls follow the shape of the dose curve; as a rule, active = well fitted inhibition curve with a large enough effect in the signal ratio, with a control signal flat (not every such curve was filed as active); inconclusive = small, poorly fitted or top-dose-only effect, or effect the other way, or a change in a side signal; inactive = flat fitted curve, though single readings scatter; the % refers to the signal ratio.
Potency is read from the fitted curve at half-maximal effect.

A short description of this assay: qHTS Assay for Lipid Storage Modulators in Drosophila S3 Cells.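 As to cell number change: cells counted by Cell Tracker Red CMTPX staining in the red channel.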 As to lipid storage change, negative = inhibition: % is scaled to controls: 0 for no effect and ±100 for the full control effect. As to conditions: BODIPY lipid droplet fluorescence, 18-24 h, cells fed with added oleic acid; cell number change: measured here: cell count max response; series mostly up to 46.1 µM; lipid storage change, negative = inhibition: at the top concentration. Summed up:
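Drosophila S3 cells got compounds at several concentrations plus oleic acid (400 uM solution). Laser-scanning cytometry with 488 nm excitation read lipid droplets at 500-530 nm and cells at 575-640 nm. Percent activity was relative to 20 uM Triacsin C.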
`O=C(N/C(=C/c1cccnc1)C(=O)N1CCOCC1)c1ccco1`: the “lipid storage change, negative = inhibition” value is -0.339% (inactive) and the cell number change came out at 0.681%.

With `COCCNC(=O)Cn1nc(-c2ccccc2C)ccc1=O`, the “lipid storage change, negative = inhibition” value is -4.82% (inactive) and the cell number change amounted to 8.76%.

`CC(C(=O)NC(C)(C)C)N(Cc1cccs1)C(=O)CCN1CCc2ccccc21` (stereo not given): the “lipid storage change, negative = inhibition” value was 6.26% (inactive) and the cell number change amounted to 1.12%.

For the molecule `COc1ccc(C(=O)Nc2nc(-c3ccccc3)c(C(C)=O)s2)c(OC)c1`, the “lipid storage change, negative = inhibition” value was -6.74% (inactive) and the cell number change was found to be -8.6%.

On to `O=C(Nc1ccccn1)c1ccc(Cl)c(S(=O)(=O)N2CCOCC2)c1`, for which the “lipid storage change, negative = inhibition” value is -1.8% (inactive) and the cell number change is 13.7%.

In the case of `COc1ccc2cc3cc(C(=O)NCCN4CCN(c5ccccc5F)CC4)oc3nc2c1`, the “lipid storage change, negative = inhibition” value is -20.3% (inactive) and the cell number change stood at -11.8%.

Take `N/C(=N/O)c1nc(N2CCCC2)nc(N2CCCC2)n1`: the “lipid storage change, negative = inhibition” value is 11.2% (inactive) and the cell number change was 6.44%.

As for `O=C(O)c1ccc(-n2nnnc2Oc2cccc3cccnc23)cc1`, the Potency is 23.1 µM (active) and the cell number change was determined as -14.4%.

For `CN1CCCC(OC(=O)c2cc(Cl)cc(Cl)c2)C1` (stereo not given), the “lipid storage change, negative = inhibition” value was 6.18% (inactive) and the cell number change was -19.2%.

`CN1CCN(C(=O)C(=O)c2cn(CC(=O)N3CCCC3)c3ccccc23)CC1`: the result was inactive and the cell number change was determined as -8.67%.

On to `CCCNC(=O)Nc1nc(CC(=O)OCC)cs1`, for which the “lipid storage change, negative = inhibition” value was -0.813% (inactive) and the cell number change is -16.9%.

Regarding `COCCOC(=O)c1c(NC(=O)CN(C)c2ccccc2)sc(C(N)=O)c1C`, the “lipid storage change, negative = inhibition” value was -6.17% (inactive).

As to `CC(C)CNC(=O)CN1C(=O)NC2(CCCc3ccccc32)C1=O` (stereo not given), the “lipid storage change, negative = inhibition” value was -4.01% (inactive) and the cell number change is 7.92%.

Turning to `CC(C)(C)CC(=O)Nc1nnc(C(F)(F)F)s1`, the “lipid storage change, negative = inhibition” value was 0.0305% (inactive) and the cell number change came to 0.161%.

On to `CCC1(C(=O)OC)NC(c2ccco2)C2C(=O)N(c3ccccc3)C(=O)C21` (stereo not given), for which the “lipid storage change, negative = inhibition” value is 3.55% (inactive) and the cell number change was found to be 5.03%.

As to `COC(=O)c1cccc(NC(=S)N2CCN(c3ccccc3F)CC2)c1`, the outcome was inactive and the cell number change was 12.8%.

Consider `COc1ccc(C(=O)OCCc2sc[n+](CC(=O)c3ccccc3)c2C)cc1`, for which the molecule was classed as inactive and the cell number change is 15.7%.

As for `Cc1cc(C)cc(-c2nnc(SCC(=O)NC3CC3)o2)c1`, the “lipid storage change, negative = inhibition” value was 18.4% (inactive) and the cell number change worked out at 9.78%.

With `CC(C)(C)OC(=O)NCCCCCO`, the “lipid storage change, negative = inhibition” value is 4.7% (inactive) and the cell number change stood at -1.04%.

As for `COC(=O)C1=C(C)N(C)C(=O)NC1c1ccccc1` (stereo not given), the Potency is 29.1 µM (active) and the cell number change is -9.2%.

On to `CCOc1ccc(CN2CCC(Cc3ccccc3)CC2)cc1`, for which the call was inactive and the cell number change is 27.4%.

In the case of `C/C(=N\O)C1CC(CC(=O)O)C1(C)C` (stereo not given), the Potency was 2.06 µM (active) and the cell number change was 4.13%.

`CCCCn1nnnc1SCC(=O)NCc1ccco1`: the Potency is 23.1 µM (active) and the cell number change was determined as 0.128%.

As to `N/C(=N\OC(=O)Cc1ccccc1[N+](=O)[O-])c1cccc(Br)c1`, the “lipid storage change, negative = inhibition” value is -1.94% (inactive) and the cell number change worked out at -2.3%.

Turning to `O=C(CCNC(=O)Cn1ccc2ccccc2c1=O)NCc1ccccn1`, the “lipid storage change, negative = inhibition” value was -0.0668% (inactive) and the cell number change is 1.28%.

With `CC(C)C[C@H](NC(=O)c1nc[nH]c1C(=O)N(C)Cc1ccccc1)C(=O)OC(C)(C)C`, the “lipid storage change, negative = inhibition” value is -12.5% (inactive) and the cell number change stood at -15.1%.

`COc1ccc(NC(=O)Nc2ccc(CC(=O)O)cc2)cc1`: the Potency was 0.116 µM (active) and the cell number change is -22.2%.

On to `CCC1CCCCN1CCCNC(=O)c1ccc(/C=C2/Sc3ccccc3NC2=O)cc1` (stereo not given), for which the Potency is 5.17 µM (active) and the cell number change is -7.79%.

As for `O=C1c2cccc([N+](=O)[O-])c2C(=O)N1c1cccnc1`, the “lipid storage change, negative = inhibition” value is 0.573% (inactive).

As to `CC(C)(C)OC(=O)NC(Cc1ccccc1)C(=O)NCCCC(=O)O` (stereo not given), the “lipid storage change, negative = inhibition” value was -11.2% (inactive) and the cell number change stood at -14.4%.

On to `O=C1NC2(CCCCCCC2)C(=O)N1Cc1ccc(F)cc1`, for which the “lipid storage change, negative = inhibition” value was -10.4% (inactive) and the cell number change is 7.12%.

On to `COCCSc1nnc(NC(=O)C(C)(C)C)s1`, for which the “lipid storage change, negative = inhibition” value is 13.4% (inactive) and the cell number change stood at -0.0656%.

`CCOc1ccc2c(c1)C(C)=CC(C)(C)N2S(=O)(=O)c1ccc(C)cc1`: the “lipid storage change, negative = inhibition” value was 0.5% (inactive) and the cell number change was found to be -19.8%.

Take `CCCC(C(=O)NCCC(C)C)N(Cc1ccc(OC)cc1)C(=O)c1snc(C(N)=O)c1N` (stereo not given): the “lipid storage change, negative = inhibition” value is -29.9% (inactive) and the cell number change turned out to be -7.72%.

Take `COc1ccc2[nH]c(=O)c(CN(Cc3cccnc3)Cc3nnnn3CC3CCCO3)cc2c1` (stereo not given): the “lipid storage change, negative = inhibition” value is 10.3% (inactive) and the cell number change is -7.7%.

As for `CCC(C(=O)NCc1ccco1)N(C(=O)CNS(=O)(=O)c1ccc(F)cc1)c1ccccc1F` (stereo not given), the “lipid storage change, negative = inhibition” value is -15.5% (inactive) and the cell number change is -1.9%.

Consider `Cc1cccc(Oc2ncnc(N)c2[N+](=O)[O-])c1C`, for which the molecule was called inactive and the cell number change was 1.6%.

On to `COc1ccccc1N(CC(=O)Nc1ccccc1C(=O)N1CCCC1)S(C)(=O)=O`, for which the Potency was 18.4 µM (active) and the cell number change is 1.61%.

Consider `O=C1C2C(C(=O)N1CCc1ccccc1)C1C=CC2C12CC2` (stereo not given), for which the Potency is 23.1 µM (active) and the cell number change is -11.6%.

As for `CCOC(=O)CSc1nnc(-c2ccc3ncccc3c2)n1C`, the “lipid storage change, negative = inhibition” value was 19.8% (inactive) and the cell number change is -5.02%.

On to `CCOC(=O)CNC(=O)N1CCCC(CNS(=O)(=O)c2cccs2)C1` (stereo not given), for which the “lipid storage change, negative = inhibition” value was 6.02% (inactive) and the cell number change is 11.3%.

In the case of `COc1cccc(NC(C)(C)c2nnnn2-c2c(C)cccc2C)c1`, the “lipid storage change, negative = inhibition” value is -0.863% (inactive) and the cell number change was 12.6%.

For the molecule `Cc1ccc(S(=O)(=O)N2CCCCCC2)cc1[N+](=O)[O-]`, the “lipid storage change, negative = inhibition” value is -26% (inactive) and the cell number change stood at -8.44%.

In the case of `CC1=[N+]([O-])C(C)(C)CC(C)(C)c2ccccc21`, the Potency was 25.9 µM (active) and the cell number change was -21.9%.

Consider `O=C(CN(C(=O)CCC(=O)Nc1nccs1)c1ccc2c(c1)OCO2)NCC1CCCO1` (stereo not given), for which the call was inactive and the cell number change is 2.62%.

In the case of `COc1ccc(CC(NC(C)=O)C(=O)NC2CCN(c3nnnn3-c3ccccc3)CC2)cc1OC` (stereo not given), the “lipid storage change, negative = inhibition” value is 15.7% (inactive) and the cell number change amounted to -4.36%.
